Screening data from PubChem BioAssay.
Shown are actives, neighbours in structure and some others; about 4.6% of the full set was active somewhere.
tim10-1 inh: growth inhibitors of tim10-1 mutant yeast | 330,000 compounds, 2.2% hits | S. cerevisiae tim10-1 ts strain growth, BacTiter-Glo, 24 h | inhibition, % at 20 µM;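 active = inhibition of at least 40%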;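 note: mutant grown at 25 °C; 0% = DMSO wells with yeast and 100% = wells holding no yeast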
tim23-1 inh: growth inhibitors of tim23-1 mutant yeast; AID 463212; inhibition, % at 20 µM; 330,000 compounds, 1.3% hits; S. cerevisiae tim23-1 growth, BacTiter-Glo luminescence, 24 h;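 active = growth inhibition of the mutant yeast at or above 50%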;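 note: temperature-sensitive mutant grown at 25 °C; plate controls were DMSO-treated mutant yeast for no effect and medium wells lacking yeast for full effect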
SKKanGAS inh: SKKanGAS growth inhibition; inhibition, % at 7.5 µM; S. pyogenes SKKanGAS, kanamycin growth, BacTiter-Glo, 6 h; 300,000 compounds, 1.3% hits; AID 1662;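 active = mean replicate score, as percent of positive control median, at least 50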;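 note: strain carries kanamycin resistance gene driven by streptokinase promoter and grows in 40 µg/ml kanamycin; loss of luminescence reflects streptokinase promoter inhibition or plain growth inhibition; 0% = median of DMSO wells and 100% = positive control at its reference dose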
NLRP3 yeast inh: blocks the NALP3 inflammasome reconstituted in yeast; 330,000 compounds, 0.39% hits; Yeast reconstituted NLRP3/ASC/caspase-1, beta-gal luminescence, 24 h; inhibition, % at 10 µM; AID 2825;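 active = inhibition of 50% or more; inactive = inhibition below 50%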;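 note: plate controls were induced DMSO wells for no effect and uninduced yeast grown without galactose for full effect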
TIM10 inh: inhibits growth of TIM10 yeast strain | S. cerevisiae TIM10 strain growth, BacTiter-Glo luminescence, 24 h | inhibition, % at 10 µM | 330,000 compounds, 1.4% hits | AID 463195;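 active = inhibition of 40% or more at the single tested concentration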;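 note: wild-type TIM10 isogenic control strain grown at permissive 25 °C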
Numbers without * were called inactive; x = no result given.

SMILES	tim10-1 inh	tim23-1 inh	SKKanGAS inh	NLRP3 yeast inh	TIM10 inh
COc1ccc(O)c(C(=O)CC(=O)c2ccccc2)c1	23	30	8	48	17
CCOC(=O)c1cnn(-c2nc(-c3cccc(F)c3)cs2)c1C(F)(F)F	29	25	64*	20	20
O=C(Cn1nnc(-c2cc(C(F)(F)F)cc(C(F)(F)F)c2)n1)NNC(=S)Nc1ccc(Cl)cc1	24	10	78*	1	19
Cc1cccc(N2CCN(C(=O)c3ccc4nc(N5CCCCC5)sc4c3)CC2)c1C	3	32	51*	7	15
COc1ccccc1C(=O)Oc1ccc(C(C)(C)C)cc1	15	23	23	18	21
CCCC(=O)NC(=S)Nc1cccc(NC(=O)c2ccccc2)c1	5	8	-10	18	19
COc1ccc(Oc2cn[nH]c2-c2ccc(OCC(=O)NN)cc2O)cc1	21	13	88*	8	-3
COc1ccccc1C(=O)Nc1cc(C)on1	2	10	-3	25	-3
CCOC(=O)N1CCN(S(=O)(=O)c2ccc(C(=O)NNc3nc4c(C)cccc4s3)cc2)CC1	-10	9	22	9	-49
Cc1cc(/C=N/n2cnnc2)c(C)n1-c1ccc(OCc2ccc(Cl)cc2)cc1	17	17	62*	27	21
CC(C(=O)OCC(=O)Nc1ccc(S(N)(=O)=O)cc1)N1C(=O)c2ccccc2C1=O (configuration not stated)	-6	-12	x	7	-4
Cc1cccc2sc(NNC(=O)c3ccc(S(=O)(=O)N4CCc5ccccc5C4)cc3)nc12	-3	19	59*	10	-31
COc1ccc(OC)c(-c2nn(-c3ccccc3)cc2C(=O)NCC(c2cccs2)N2CCOCC2)c1 (configuration not stated)	17	22	-5	19	15
CN(C)S(=O)(=O)c1ccc(C(=O)Nc2cc3c(cc2C(=O)O)OCCCO3)cc1	7	8	12	4	5
COc1cccc(C(=O)Oc2cc(N)n(S(=O)(=O)c3ccc(C)cc3)n2)c1OC	36	32	-1	19	25
CN(C)CCCNC(=S)NCC(c1ccc(Cl)cc1Cl)c1c[nH]c2ccccc12 (configuration not stated)	-13	-20	56*	12	6
O=C(CSc1nnc(CNC(=O)c2cccs2)o1)Nc1ccc(Br)cc1	-1	-8	3	12	-13
COc1ccc(N(CC(=O)NC2CCCCC2)C(=O)CCC(=O)Nc2nc(C)cs2)cc1OC	-2	-2	-1	17	3
COc1ccccc1/C=C1\S/C(=N/NC(=O)c2cccc(Br)c2)NC1=O	39	18	81*	7	30
CC(=O)N1CCc2cc(S(=O)(=O)C(C)CC(=O)Nc3ccc(OC(F)(F)F)cc3)ccc21 (configuration not stated)	1	13	2	-15	4
COc1cccc(-n2nnnc2SCC(=O)Nc2ccc(NC(C)=O)cc2)c1	-23	-12	-5	-4	12
Cc1c(C(=O)OCC(=O)N(C)Cc2ccccc2)oc2ccccc12	33	46	x	28	0
Cc1ccc(S(=O)(=O)Nc2ccnc(-c3cccnc3)n2)cc1	3	-2	x	8	-3
COc1cc(C(=O)NC(=S)NNC(=O)c2ccc3c(c2)OCO3)cc(OC)c1OC	15	9	70*	19	7
O=C(COC(=O)c1cccc(OC(F)F)c1)Nc1ncccn1	13	8	x	10	-4
SMILES	tim10-1 inh	tim23-1 inh	SKKanGAS inh	NLRP3 yeast inh	TIM10 inh
O=c1[nH]c(S)nc2sc3c(c12)CCCC3	-7	-13	14	7	-15
O=C(CCC1CCCC1)c1c(O)c2ccccc2oc1=O	-13	1	54*	35	-26
CC(=O)C1=NN(c2ccccc2)C(c2ccc3c(c2)OCO3)N1c1ccc(N2CCOCC2)cc1 (configuration not stated)	11	17	-16	26	20
C=C(C)[C@@H]1CCC2(C(=O)O)CC[C@]3(C)[C@H](CC[C@@H]4[C@@]5(C)CCC(=O)C(C)(C)[C@@H]5CC[C@]43C)[C@@H]12 (some centres not stated)	1	-13	104*	23	-9
Cc1cccc(C2(c3cccc(C)c3)CC2C(=O)Nc2ccc([N+](=O)[O-])cc2O)c1 (configuration not stated)	11	11	72*	16	15
Cc1cc(/C=C2\SC(=O)NC2=O)c(C)n1-c1ccc(N2CCOCC2)cc1	14	17	100*	24	21
O=C(c1ccc(N2C(=O)c3ccccc3C2=O)cc1)N1CCCCC1	-3	16	-3	7	13
Cc1onc(-c2ccccc2)c1C(=O)NC(=S)NNC(=O)c1ccc(O)cc1	17	21	106*	21	-2
COc1ccc(C(=O)OCC(=O)Nc2nnc(-c3ccccc3)o2)cc1	-6	9	59*	9	-16
O=C1C(=O)N(c2ccccn2)C(c2ccc(Br)cc2)/C1=C(/O)c1ccc(Br)cc1 (configuration not stated)	8	13	69*	8	10
Cc1ccc(C(C)(O)CS(=O)(=O)Cc2ccccc2)cc1 (configuration not stated)	2	9	5	3	2
Cc1cccc(-c2nnc(NC(=O)c3ccc(Cl)cc3)o2)c1	4	27	122*	30	-16
O=C(Nc1nnc(-c2cccs2)o1)c1cccc(F)c1	0	11	85*	19	-7
O=C(NC(=S)Nc1ccc(Cl)cn1)C(c1ccccc1)c1ccccc1	20	8	77*	36	27
Nc1[nH]n2c(=O)c3c(nc2c1N=Nc1ccc(Cl)cc1)CCCC3	17	20	83*	36	6
COc1ccccc1Cn1nnc2c(=O)[nH]c(C3CCN(C(=O)c4ccccc4Cl)CC3)nc21	14	5	91*	16	5
O=C(NCc1cccnc1)Nc1cc(Cl)cc(Cl)c1	-17	-14	54*	3	-4
c1ccc(-c2oc3ncnc(NCCCN4CCOCC4)c3c2-c2ccccc2)cc1	22	13	15	36	-23
CC(C)(O)C#Cc1ccc(CNC[C@H]2O[C@@H](n3cnc4c(N)ncnc43)[C@H](O)[C@@H]2O)s1	12	37	x	x	-14
CC1(c2ccccc2)CC(C)(C)n2c(O)c(C3=NC(=S)NC3=O)c3cccc1c32 (configuration not stated)	-4	-14	18	7	-22
Cn1cc(Cl)c(C(=O)OCC(=O)Nc2ccc(S(N)(=O)=O)cc2)n1	-19	2	11	2	-16
COc1ccc(-c2cc(C3CCN(c4ccc(C(C)=O)cc4[N+](=O)[O-])CC3)[nH]n2)cc1	35	21	83*	27	29
C[C@H](CO)N1C[C@H](C)[C@H](CN(C)Cc2ccncc2)Oc2ccc(NC(=O)Nc3ccc(C(F)(F)F)cc3)cc2CC1=O	7	9	x	11	-1
